Our source for the AC50 and outcome values is PubChem BioAssay (EPA / NIEHS).

Where a structure was tested more than once in an assay, its records may differ in their call. The source made the active and inactive calls. How the source made its calls: active means hit-call score of the fitted dose curve at least 0.9, where 1 is the maximum; inactive means score below 0.9.

Experiment [1] can be described thus: ATG_CRE_CIS: Attagene CIS-FACTORIAL HepG2 Assay for human cAMP Responsive Element (CRE) binding protein 3 (AID 2282926). The conditions noted are these: HepG2 CRE cis-reporter, Attagene multiplexed mRNA; actives raise or lower the signal. The procedure, abridged:
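HepG2 cells transiently transfected with a multiplexed reporter library (CRE-driven unit among them) were dosed for 24 h. Reporter mRNA was quantified by RT-PCR, fluorescent labelling, HpaI digestion and capillary electrophoresis, with bidirectional fitting against DMSO baseline.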

In experiment [2] the target is CCAAT/enhancer-binding protein beta (Homo sapiens) (UniProt P17676). Kind of experiment: ATG_C_EBP_CIS: Attagene CIS-FACTORIAL HepG2 Assay for human CCAAT/Enhancer Binding Protein (C/EBP) beta (AID 2282927). To be noted: HepG2 Attagene cis-factorial transcription factor reporter; actives raise or lower the signal. In short, it runs like this:
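Following a 24 h incubation with test chemical, transfected HepG2 cells yielded RNA whose reporter transcripts were quantified by RT-PCR and fluorescent capillary electrophoresis, with DMSO serving as baseline for bidirectional fitting.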

Experiment [3] can be described thus: ATG_CMV_CIS: Attagene CIS-FACTORIAL HepG2 Assay for human CMV (Internal Marker) (AID 2282928).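 Further: endpoint acts as a background internal control marker rather than a target.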 To be noted: HepG2 CMV promoter reporter, transcription factor profiling; actives raise or lower the signal. The procedure, abridged: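 HepG2 cells transiently transfected with multiple cis-regulated reporter units; 24 h compound exposure. Reporter mRNA quantified by RT-PCR, 6-FAM primer-extension labeling, HpaI digestion and capillary electrophoresis; bidirectional fitting against DMSO baseline.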

Experiment [4] in a line: ATG_DR4_LXR_CIS: Attagene CIS-FACTORIAL HepG2 Assay for human Liver X Receptor (LXR), DR4 submotif (AID 2282929). To be noted: HepG2 Attagene DR4 cis-reporter, mRNA transcription; actives raise or lower the signal. In short, it runs like this: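 HepG2 cells were transiently transfected with multiple cis-regulated reporter units and dosed for 24 hours. The DR4 reporter mRNA was quantified by RT-PCR, 6-FAM labelling and capillary electrophoresis. Bidirectional fits used DMSO as baseline.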

The target of experiment [5] is Aryl hydrocarbon receptor (Homo sapiens) (UniProt P35869). Kind of experiment: ATG_Ahr_CIS: Attagene CIS-FACTORIAL HepG2 Assay for human Aryl Hydrocarbon Receptor (Ahr) (AID 2282930). To be noted: HepG2 AhR cis-factorial reporter transcription; actives raise or lower the signal. The procedure, abridged:
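Values derive from bidirectional fitting against DMSO negative control. Underlying signal: cis-element reporter mRNA in transiently transfected HepG2, harvested 24 h post-dose and measured by RT-PCR plus capillary electrophoresis.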

Experiment [6] can be described thus: ATG_AP_1_CIS: Attagene CIS-FACTORIAL HepG2 Assay for human Activator Protein 1 (AP-1) (AID 2282931). The conditions noted are these: HepG2 Attagene cis-factorial AP-1 reporter mRNA; actives raise or lower the signal. In short, it runs like this: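 HepG2 cells transiently transfected with cis-element-driven reporter transcription units, dosed for 24 hours. Reporter mRNA measured by RT-PCR, 6-FAM labelling, HpaI digestion and capillary electrophoresis. Bidirectional fitting against DMSO baseline.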

Experiment [7] is described as follows: ATG_AP_2_CIS: Attagene CIS-FACTORIAL HepG2 Assay for human Activator Protein 2 (AP-2) (AID 2282932). To be noted: HepG2 AP-2 cis-reporter, Attagene transcription factor profiling; actives raise or lower the signal. The procedure, abridged: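 Bidirectional curve fitting against DMSO was applied to reporter mRNA signals from HepG2 cells 24 h after dosing. Cis-promoter reporter units, transiently transfected, were read by RT-PCR plus capillary electrophoresis.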

Experiment [8] in a line: ATG_BRE_CIS: Attagene CIS-FACTORIAL HepG2 Assay for human Bone Morphogenetic Protein (BMP) Response Element (BRE) (AID 2282933). To be noted: HepG2 BMP response element reporter, Attagene transcription factor profiling; actives raise or lower the signal. In short, it runs like this: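 After a 24 h chemical treatment, transiently transfected HepG2 cells were lysed for RNA; reporter transcripts were quantified by fluorescent RT-PCR and capillary electrophoresis, normalised to DMSO.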

Experiment [9] has as its target Retinoic acid receptor alpha (Homo sapiens) (UniProt P10276). In words: ATG_DR5_RAR_CIS: Attagene CIS-FACTORIAL HepG2 Assay for human Retinoic Acid Receptor Alpha (RARE), DR5 submotif (AID 2282934).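 On AC50: reporter responds to endogenous RAR alpha beta and gamma in HepG2 not RARA alone.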 To be noted: HepG2 Attagene cis-factorial RARE DR5 reporter, mRNA; actives raise or lower the signal. In short, it runs like this: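 Endpoint fitted in both directions relative to DMSO as negative control. It reflects DR5 cis-element reporter mRNA induction in transiently transfected HepG2 cells, measured 24 h after dosing through RT-PCR and fluorescent capillary electrophoresis.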

Experiment [10] addresses Transcription factor E2F1 (Homo sapiens) (UniProt Q01094). In words: ATG_E2F_CIS: Attagene CIS-FACTORIAL HepG2 Assay for human E2F Transcription Factor 1 (AID 2282935). To be noted: HepG2 Attagene cis-reporter, E2F reporter RNA transcripts; actives raise or lower the signal. The procedure, abridged:
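Multiplexed cis-reporter assay: HepG2, transient transfection, 24 h dosing, mRNA quantitation by labeled RT-PCR and CE.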

Sequence of CCAAT/enhancer-binding protein beta (Homo sapiens) (P17676 whole entry, looked up): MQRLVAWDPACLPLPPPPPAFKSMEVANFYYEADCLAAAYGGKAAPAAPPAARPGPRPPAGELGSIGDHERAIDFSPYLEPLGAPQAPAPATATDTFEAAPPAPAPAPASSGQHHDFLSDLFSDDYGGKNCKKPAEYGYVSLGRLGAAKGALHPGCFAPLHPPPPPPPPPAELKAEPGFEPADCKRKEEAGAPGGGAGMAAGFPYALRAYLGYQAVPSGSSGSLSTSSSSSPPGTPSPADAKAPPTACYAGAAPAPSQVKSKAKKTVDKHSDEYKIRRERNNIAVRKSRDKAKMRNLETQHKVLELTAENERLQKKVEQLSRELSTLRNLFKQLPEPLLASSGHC
Sequence of Retinoic acid receptor alpha (Homo sapiens) (P10276 whole entry, looked up): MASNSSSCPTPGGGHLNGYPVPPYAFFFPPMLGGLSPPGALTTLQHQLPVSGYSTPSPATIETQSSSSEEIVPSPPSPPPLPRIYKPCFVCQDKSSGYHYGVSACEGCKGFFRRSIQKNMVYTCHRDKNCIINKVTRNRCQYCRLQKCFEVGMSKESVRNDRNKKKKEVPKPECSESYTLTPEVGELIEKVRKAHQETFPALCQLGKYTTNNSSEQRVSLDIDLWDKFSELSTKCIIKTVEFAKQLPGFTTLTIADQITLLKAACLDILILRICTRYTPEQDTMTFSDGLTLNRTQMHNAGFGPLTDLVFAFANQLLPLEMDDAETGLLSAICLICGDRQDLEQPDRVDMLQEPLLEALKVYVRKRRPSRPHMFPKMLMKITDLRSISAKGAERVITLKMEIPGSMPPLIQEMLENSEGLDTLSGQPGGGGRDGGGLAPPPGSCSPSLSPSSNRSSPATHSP
Sequence of Aryl hydrocarbon receptor (Homo sapiens) (P35869 whole entry, looked up): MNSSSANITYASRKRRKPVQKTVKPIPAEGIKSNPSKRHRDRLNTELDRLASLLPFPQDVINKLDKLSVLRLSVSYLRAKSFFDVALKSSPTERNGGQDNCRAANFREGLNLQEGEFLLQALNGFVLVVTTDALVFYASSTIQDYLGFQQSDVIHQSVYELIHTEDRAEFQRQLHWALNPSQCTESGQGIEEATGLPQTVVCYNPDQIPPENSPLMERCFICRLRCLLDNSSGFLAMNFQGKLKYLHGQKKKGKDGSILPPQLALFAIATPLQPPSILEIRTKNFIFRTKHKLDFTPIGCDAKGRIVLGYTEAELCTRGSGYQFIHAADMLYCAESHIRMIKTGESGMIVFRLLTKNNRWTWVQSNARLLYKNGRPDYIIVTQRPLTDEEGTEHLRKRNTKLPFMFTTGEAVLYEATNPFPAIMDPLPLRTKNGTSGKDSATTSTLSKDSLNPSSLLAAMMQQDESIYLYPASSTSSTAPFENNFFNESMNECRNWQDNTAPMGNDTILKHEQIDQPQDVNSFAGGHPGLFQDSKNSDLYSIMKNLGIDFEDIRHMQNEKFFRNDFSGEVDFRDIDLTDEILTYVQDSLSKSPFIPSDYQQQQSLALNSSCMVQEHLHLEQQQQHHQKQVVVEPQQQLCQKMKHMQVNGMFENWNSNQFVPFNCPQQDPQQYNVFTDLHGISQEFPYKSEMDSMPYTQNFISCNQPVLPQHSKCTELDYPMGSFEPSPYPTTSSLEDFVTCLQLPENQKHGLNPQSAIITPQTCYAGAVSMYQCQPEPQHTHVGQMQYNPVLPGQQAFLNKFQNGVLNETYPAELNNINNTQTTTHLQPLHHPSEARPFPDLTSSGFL
Sequence of Transcription factor E2F1 (Homo sapiens) (Q01094 whole entry, looked up): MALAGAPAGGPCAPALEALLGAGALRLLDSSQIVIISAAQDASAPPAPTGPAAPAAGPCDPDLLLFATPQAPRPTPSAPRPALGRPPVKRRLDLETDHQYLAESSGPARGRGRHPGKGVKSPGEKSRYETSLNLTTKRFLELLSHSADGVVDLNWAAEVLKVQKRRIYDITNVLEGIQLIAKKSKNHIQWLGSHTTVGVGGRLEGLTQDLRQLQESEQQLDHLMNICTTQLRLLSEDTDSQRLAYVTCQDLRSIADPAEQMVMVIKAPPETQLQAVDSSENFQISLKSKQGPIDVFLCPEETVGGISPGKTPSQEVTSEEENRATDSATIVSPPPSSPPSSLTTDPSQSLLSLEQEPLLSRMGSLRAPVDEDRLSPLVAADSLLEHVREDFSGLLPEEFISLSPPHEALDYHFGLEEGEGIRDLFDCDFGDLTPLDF

In general, AC50 refers to the concentration at which the activity in the assay is half-maximal. As to `CCCCOC(=O)c1ccc(O)cc1`, the AC50 in [1] is 72.6 µM (active); in [2], 100 µM (active); in [4], 169 µM (active); in [7], 136 µM (active); in experiment [8], 166 µM (active) [middle of 4 runs]. Besides, the result in experiment [1], in experiment [2], in experiment [3], in experiment [4], in [5] and in [6] was inactive. Also, the molecule was called inactive in [7], in experiment [9] and in experiment [10].

Regarding `O=c1[nH]sc2ccccc12`, the AC50 in [1] is 45.4 µM (active). The outcome in experiment [2], in experiment [3], in experiment [4], in [5], in experiment [6] and in [7] was inactive. Also, the call in experiment [8], in experiment [9] and in experiment [10] was inactive.

Take `O=CCCCC=O`: the call in experiment [1], in [2], in experiment [3], in [4], in experiment [6] and in experiment [7] was inactive. The molecule was called inactive in [8] and in experiment [10].

As to `c1ccc2ccccc2c1`, the molecule was classed as inactive in [1], in experiment [2], in experiment [3], in [4], in experiment [5] and in [6]. In addition, the call in [7], in [8], in experiment [9] and in experiment [10] was inactive.

As for `CN(C)C(=O)C1(N2CCCCC2)CCN(CC[C@@]2(c3ccc(Cl)c(Cl)c3)CN(C(=O)c3ccccc3)CCO2)CC1`, the call in experiment [1], in experiment [2], in experiment [3], in [4], in experiment [5] and in [7] was inactive. For the same molecule, the molecule was called inactive in experiment [8], in experiment [9] and in experiment [10]. The AC50 in [6] was 0.463 µM (active).

Turning to `O=C(OCCCCCCOC(=O)c1ccccc1)c1ccccc1`, the molecule was classed as inactive in experiment [1], in experiment [2], in experiment [3], in experiment [4], in [5] and in experiment [6]. In addition, the result in [7], in [8], in [9] and in experiment [10] was inactive.

Turning to `O=C(O)c1ccccc1-n1cc(C(=O)O)c(=O)c2cc(Nc3c(F)cc(F)cc3Cl)c(Cl)cc21`, the call in experiment [1], in [2], in [3], in experiment [4], in experiment [5] and in experiment [6] was inactive. In addition, the outcome in [7], in [8], in experiment [9] and in [10] was inactive.

`Cc1c2ccccc2c(C)c2c1ccc1ccccc12`: the result in experiment [1], in [2], in experiment [7] and in [10] was inactive. Further, the AC50 was 33.1 µM (active) in experiment [3]; 10.4 µM (active) in experiment [4]; 3.38 µM (active) in [5]; 25.5 µM (active) in experiment [6]; 14.6 µM (active) in experiment [8]; 53.3 µM (active) in [9].

On to `O=C(O)Cn1c(=O)n(Cc2ccc(Br)cc2F)c(=O)c2ccc(Cl)cc21`, for which the outcome in [1], in experiment [2], in experiment [3], in experiment [4], in experiment [5] and in [6] was inactive. Further, the outcome in experiment [7], in experiment [8], in [9] and in experiment [10] was inactive.

As for `Cc1cc(F)ccc1-c1cc(N2CC[C@@H](O)[C@H]2CO)ncc1N(C)C(=O)C(C)(C)c1cc(C(F)(F)F)cc(C(F)(F)F)c1`, the molecule was classed as inactive in experiment [1], in experiment [2], in [3], in experiment [4], in experiment [5] and in experiment [6]. Moreover, the call in experiment [7], in [8], in experiment [9] and in [10] was inactive.

For `NC(=O)c1nc(-c2cccc(-c3cc(F)ccc3OCC(F)(F)C(F)(F)F)c2)n[nH]1`, the AC50 in experiment [1] is 27.7 µM (active); in [3] it was 12.1 µM (active); in experiment [4], 44.4 µM (active); in experiment [6], 24 µM (active); in [8], 19.8 µM (active); in experiment [10], 16.8 µM (active). Besides, the result in experiment [2], in experiment [5], in experiment [7] and in experiment [9] was inactive.

Take `COc1cccc([C@H](O)C2CCN(CCc3ccc(F)cc3)CC2)c1OC`: the result in experiment [1], in [2], in experiment [3], in experiment [5], in experiment [6] and in [7] was inactive. The molecule was classed as inactive in experiment [8], in experiment [9] and in experiment [10]. In experiment [4], the AC50 is 100 µM (active).

Turning to `O=c1ccc2ccccc2o1`, the result in experiment [1], in [2], in experiment [3], in experiment [4], in experiment [5] and in [6] was inactive. The call in [7], in experiment [8], in [9] and in experiment [10] was inactive.

Consider `CC(C)(O)c1ccc(CNC(=O)c2cccnc2Oc2ccc3nonc3c2)cc1`, for which the molecule was called inactive in [1], in experiment [2], in [3], in [4], in experiment [5] and in experiment [6]. Also, the molecule was called inactive in experiment [7], in experiment [8], in experiment [9] and in experiment [10].

For `Cc1ncc(CO)c(CO)c1O`, the call in experiment [1], in [2], in experiment [3], in experiment [4], in [5] and in experiment [6] was inactive. In addition, the outcome in experiment [7], in experiment [8] and in experiment [10] was inactive.

For `Oc1ccccc1`, the molecule was classed as inactive in experiment [1], in experiment [2], in experiment [3], in [4], in experiment [5] and in [6]. Further, the result in experiment [7], in [8], in experiment [9] and in experiment [10] was inactive.

As for `CC1=CC(=O)/C(=C(/C)O)C(=O)O1`, the molecule was classed as inactive in experiment [1], in [2], in [3], in experiment [4], in [6] and in [7]. Further, the result in experiment [8], in experiment [9] and in experiment [10] was inactive.

For `C[C@]12CC[C@@H]3c4ccc(O)cc4CC[C@H]3[C@@H]1CCC2=O`, the molecule was classed as inactive in [1], in experiment [2], in [3], in experiment [4], in experiment [6] and in [7]. The molecule was classed as inactive in experiment [8] and in [10]. For the same molecule, the AC50 in [6] is 24.5 µM (active).

Take `CN(C[C@@H](CC[N+]12CCC(C3CCCCC3)(CC1)CC2)c1ccc(Cl)c(Cl)c1)C(=O)c1cc(C(F)(F)F)cc(C(F)(F)F)c1`: the call in experiment [1], in experiment [2], in experiment [3], in experiment [4], in experiment [5] and in experiment [6] was inactive. The molecule was called inactive in [7], in experiment [8], in experiment [9] and in experiment [10].

For the molecule `CN1C(=O)CC[C@H]1c1cccnc1`, the molecule was classed as inactive in experiment [1], in experiment [2], in [3], in [4], in experiment [5] and in [6]. The molecule was called inactive in [7], in experiment [8] and in experiment [10].
